Counter-ions that a name gives are not always drawn. ± gives the standard deviation of the averaged measurements.
What follows are molecules tested on Escherichia coli ATCC BAA-2469 (assay: percent growth inhibition of drug alone vs DMSO control; higher = more growth inhibition). Details: antibiotic (0.125x MIC): none (0.1% DMSO); 7 µM.
Procedure: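 Prestwick drugs tested at 20 uM and 7 uM with an antibiotic at 0.125x MIC (16 mg/L when MIC >128 mg/L) against E. coli ATCC BAA-2469 (NDM-1) in CAMHB, 384-well plates, duplicate runs. Percent growth inhibition was computed from OD600 (24 h minus 0 h) relative to DMSO wells. Drug + DMSO-only wells are also given. […]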

Structure (SMILES)	percent growth inhibition of drug alone [%]
Nc1c2ccccc2nc2ccccc12 [Aminacrine]	1.8 ± 0.95
CC(=O)OC[C@H]1O[C@@H]([S-])[C@H](OC(C)=O)[C@@H](OC(C)=O)[C@@H]1OC(C)=O.CCP(CC)CC.[Au+] [Auranofin]	5.6 ± 2.6
CO/N=C(\C(=O)N[C@@H]1C(=O)N2C(C(=O)O)=C(COC(N)=O)CS[C@H]12)c1ccco1 [Cefuroxime sodium salt]	-0.846 ± 2.2
OC(CCN1CCCC1)(c1ccccc1)C1CCCCC1 (stereo not given) [Procyclidine hydrochloride]	3.3 ± 1.6
CCOC(=O)c1ccc(N)cc1 [Benzocaine]	-0.533 ± 1.7
Clc1cccc(Cl)c1NC1=NCCN1 [Clonidine hydrochloride]	0.913 ± 1.3
CCCOc1ccc2[nH]c(NC(=O)OC)nc2c1 [Oxibendazol]	0.775 ± 0.31
O=C(Nc1ccc([N+](=O)[O-])cc1Cl)c1cc(Cl)ccc1O [Niclosamide]	2.78 ± 1.6
COc1cc(C(=O)NCc2ccc(OCCN(C)C)cc2)cc(OC)c1OC [Trimethobenzamide hydrochloride]	2.6 ± 2.7
CCN(CC)CCNC(=O)c1cc(Br)c(N)cc1OC [Bromopride]	-0.123 ± 0.93
N[C@@H]1CCCCN(c2c(F)cc3c(=O)c(C(=O)O)cn(C4CC4)c3c2Cl)C1 [Besifloxacin hydrochloride]	3.86 ± 3.6
O=C(N[C@H](CO)[C@H](O)c1ccc([N+](=O)[O-])cc1)C(Cl)Cl [Chloramphenicol]	27.7 ± 12
CCCNC(C)(C)COC(=O)c1ccccc1 [Meprylcaine hydrochloride]	0.029 ± 2.2
Cc1c(N(C)C)c(=O)n(-c2ccccc2)n1C [Amidopyrine]	0.00227 ± 1.1
NC(=O)N/N=C/c1ccc([N+](=O)[O-])o1 [Nitrofural]	5.6 ± 7.3
O=c1[nH]c(=O)n([C@H]2C[C@H](O)[C@@H](CO)O2)cc1C(F)(F)F [Trifluridine]	4.84 ± 4.7
CC(=O)c1ccc2c(c1)N(CCCN1CCC(CCO)CC1)c1ccccc1S2 [Piperacetazine]	0.548 ± 3.2
Cc1cccc(C)c1NC(=O)C1CCCCN1C (stereo not given) [Mepivacaine hydrochloride]	-0.605 ± 0.25
Cn1c(=O)c2c(ncn2C)n(C)c1=O [Caffeine]	1.12 ± 0.78
Cc1nnc(NS(=O)(=O)c2ccc(N)cc2)s1 [Sulfamethizole]	2.42 ± 3

Same assay, conditions: antibiotic (0.125x MIC): none (0.1% DMSO); 20 µM

Structure (SMILES)	percent growth inhibition of drug alone [%]
Nc1c2ccccc2nc2ccccc12 [Aminacrine]	21 ± 13
CC(=O)OC[C@H]1O[C@@H]([S-])[C@H](OC(C)=O)[C@@H](OC(C)=O)[C@@H]1OC(C)=O.CCP(CC)CC.[Au+] [Auranofin]	20.1 ± 20
CO/N=C(\C(=O)N[C@@H]1C(=O)N2C(C(=O)O)=C(COC(N)=O)CS[C@H]12)c1ccco1 [Cefuroxime sodium salt]	-0.542 ± 0.39
OC(CCN1CCCC1)(c1ccccc1)C1CCCCC1 (stereo not given) [Procyclidine hydrochloride]	-0.85 ± 5
CCOC(=O)c1ccc(N)cc1 [Benzocaine]	1.27 ± 1.7
CN(C)c1ccc(O)c2c1C[C@H]1C[C@H]3[C@H](N(C)C)C(O)=C(C(N)=O)C(=O)[C@@]3(O)C(O)=C1C2=O [Minocycline hydrochloride]	110 ± 14
Clc1cccc(Cl)c1NC1=NCCN1 [Clonidine hydrochloride]	3.75 ± 2.2
CCCOc1ccc2[nH]c(NC(=O)OC)nc2c1 [Oxibendazol]	2.44 ± 0.18
O=C(Nc1ccc([N+](=O)[O-])cc1Cl)c1cc(Cl)ccc1O [Niclosamide]	14.5 ± 19
COc1cc(C(=O)NCc2ccc(OCCN(C)C)cc2)cc(OC)c1OC [Trimethobenzamide hydrochloride]	-0.217 ± 4.2
CCN(CC)CCNC(=O)c1cc(Br)c(N)cc1OC [Bromopride]	1.57 ± 1.2
CCCNC(C)(C)COC(=O)c1ccccc1 [Meprylcaine hydrochloride]	-0.823 ± 0.32
Cc1c(N(C)C)c(=O)n(-c2ccccc2)n1C [Amidopyrine]	-1.02 ± 2.5
NC(=O)N/N=C/c1ccc([N+](=O)[O-])o1 [Nitrofural]	32.1 ± 18
O=c1[nH]c(=O)n([C@H]2C[C@H](O)[C@@H](CO)O2)cc1C(F)(F)F [Trifluridine]	11.3 ± 6.5
CC(=O)c1ccc2c(c1)N(CCCN1CCC(CCO)CC1)c1ccccc1S2 [Piperacetazine]	0.302 ± 2.2
Cc1cccc(C)c1NC(=O)C1CCCCN1C (stereo not given) [Mepivacaine hydrochloride]	-0.545 ± 1.2
Cn1c(=O)c2c(ncn2C)n(C)c1=O [Caffeine]	-1.35 ± 0.22
CO[C@H]1/C=C/O[C@@]2(C)Oc3c(C)c(O)c4c(O)c(c5c(nc6cc(C)ccn65)c4c3C2=O)NC(=O)/C(C)=C\C=C\[C@H](C)[C@H](O)[C@@H](C)[C@@H](O)[C@@H](C)[C@H](OC(C)=O)[C@@H]1C [Rifaximin]	102 ± 7.8
Cc1nnc(NS(=O)(=O)c2ccc(N)cc2)s1 [Sulfamethizole]	-3.23 ± 2.1

Source: the supplement of paper PMC6658780
